# Assay results reported in PubChem BioAssay AID1159580 (chemical genetic matrix, 2015).
# Screen size: about 5,500 compounds; about 2,000 (36%) were called active. Roughly 18% stayed inconclusive and do not appear here. The list shows a part of the results. Unmarked numbers belong to inactive results. Cut-off read from the data, not from the text of the source: active = normalized growth mostly below about 0.91 (no sharp cut-off); inconclusive = no clear call, values can overlap the other calls; inactive = mostly above about 0.92.
# Assay: chemical genetic growth profiling, strain panel (AID 1159580);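 note: tested at 20 µM; growth read once vehicle control cultures reached saturation at 30 °C; 1 = growth at the plate median or of vehicle wells; lower values mean less growth of the strain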
# Settings: growth OD
smiles,measurement,setting,value
C[C@]12CCC3c4ccc(OC(=O)CCC(=O)O)cc4CCC3C1CCC2=O (stereo partly specified),normalized growth,"S. cerevisiae deletion strains, locus YAL013W, strain DEP1, stronger effect = lower value",0.981
same,normalized growth,"S. cerevisiae deletion strains, locus YBR021W, strain FUR4, stronger effect = lower value",0.85
same,normalized growth,"S. cerevisiae deletion strains, locus YBR229C, strain ROT2, stronger effect = lower value",1.01
same,normalized growth,"S. cerevisiae deletion strains, locus YCL029C, strain bik1, stronger effect = lower value",0.97
same,normalized growth,"S. cerevisiae deletion strains, locus YDL035C, strain GPR1, stronger effect = lower value",0.871
same,normalized growth,"S. cerevisiae deletion strains, locus YDL074C, strain BRE1, stronger effect = lower value",0.872
same,normalized growth,"S. cerevisiae deletion strains, locus YDL101C, strain DUN1, stronger effect = lower value",0.999
same,normalized growth,"S. cerevisiae deletion strains, locus YDL134C, strain PPH21, stronger effect = lower value",1
same,normalized growth,"S. cerevisiae deletion strains, locus YDL185W, strain tfp1, stronger effect = lower value",0.951
same,normalized growth,"S. cerevisiae deletion strains, locus YDL192W, strain arf1, stronger effect = lower value",0.916 (active)
same,normalized growth,"S. cerevisiae deletion strains, locus YDR101C, strain arx1, stronger effect = lower value",0.984
same,normalized growth,"S. cerevisiae deletion strains, locus YDR150W, strain NUM1, stronger effect = lower value",0.998
same,normalized growth,"S. cerevisiae deletion strains, locus YDR162C, strain NBP2, stronger effect = lower value",0.785 (active)
same,normalized growth,"S. cerevisiae deletion strains, locus YDR318W, strain mcm21, stronger effect = lower value",0.926
same,normalized growth,"S. cerevisiae deletion strains, locus YDR388W, stronger effect = lower value",0.98
same,normalized growth,"S. cerevisiae deletion strains, locus YDR502C, strain sam2, stronger effect = lower value",0.933
same,normalized growth,"S. cerevisiae deletion strains, locus YEL061C, strain CIN8, stronger effect = lower value",1
same,normalized growth,"S. cerevisiae deletion strains, locus YER110C, stronger effect = lower value",0.965
same,normalized growth,"S. cerevisiae deletion strains, locus YER155C, strain BEM2, stronger effect = lower value",1.01
same,normalized growth,"S. cerevisiae deletion strains, locus YER167W, strain BCK2, stronger effect = lower value",0.944
same,normalized growth,"S. cerevisiae deletion strains, locus YGL078C, strain dbp3, stronger effect = lower value",1
same,normalized growth,"S. cerevisiae deletion strains, locus YGL086W, strain mad1, stronger effect = lower value",0.922 (active)
same,normalized growth,"S. cerevisiae deletion strains, locus YGL248W, strain PDE1, stronger effect = lower value",1.01
same,normalized growth,"S. cerevisiae deletion strains, locus YGR078C, strain PAC10, stronger effect = lower value",0.949
same,normalized growth,"S. cerevisiae deletion strains, locus YGR135W, strain pre9, stronger effect = lower value",0.936
same,normalized growth,"S. cerevisiae deletion strains, locus YGR229C, strain SMI1, stronger effect = lower value",1.03
same,normalized growth,"S. cerevisiae deletion strains, locus YGR252W, strain gcn5, stronger effect = lower value",0.783
same,normalized growth,"S. cerevisiae deletion strains, locus YHR030C, strain SLT2, stronger effect = lower value",1
same,normalized growth,"S. cerevisiae deletion strains, locus YHR079C, strain IRE1 (second series), stronger effect = lower value",0.99
same,normalized growth,"S. cerevisiae deletion strains, locus YHR094C, strain hxt1, stronger effect = lower value",0.993
same,normalized growth,"S. cerevisiae deletion strains, locus YHR129C, strain ARP1, stronger effect = lower value",0.996
same,normalized growth,"S. cerevisiae deletion strains, locus YHR200W, strain rpn10, stronger effect = lower value",0.955
same,normalized growth,"S. cerevisiae deletion strains, locus YIL066C, strain RNR3, stronger effect = lower value",0.879
same,normalized growth,"S. cerevisiae deletion strains, locus YIL073C, strain SPO22, stronger effect = lower value",0.806
same,normalized growth,"S. cerevisiae deletion strains, locus YIL125W, strain kgd1, stronger effect = lower value",0.992
same,normalized growth,"S. cerevisiae deletion strains, locus YIR030C, strain dcg1, stronger effect = lower value",0.996
same,normalized growth,"S. cerevisiae deletion strains, locus YJL095W, strain BCK1, stronger effect = lower value",0.946
same,normalized growth,"S. cerevisiae deletion strains, locus YJL134W, strain LCB3, stronger effect = lower value",1.01
same,normalized growth,"S. cerevisiae deletion strains, locus YJL168C, strain set2, stronger effect = lower value",1
same,normalized growth,"S. cerevisiae deletion strains, locus YJL187C, strain SWE1 (second series), stronger effect = lower value",0.974
same,normalized growth,"S. cerevisiae deletion strains, locus YJR043C, strain POL32, stronger effect = lower value",0.911
same,normalized growth,"S. cerevisiae deletion strains, locus YJR075W, strain HOC1, stronger effect = lower value",0.968
same,normalized growth,"S. cerevisiae deletion strains, locus YKL009W, strain mrt4, stronger effect = lower value",0.884
same,normalized growth,"S. cerevisiae deletion strains, locus YKL068W, stronger effect = lower value",1
same,normalized growth,"S. cerevisiae deletion strains, locus YKL085W, strain MDH1 (second series), stronger effect = lower value",1.01
same,normalized growth,"S. cerevisiae deletion strains, locus YKL085W, strain MDH1, stronger effect = lower value",1.01
same,normalized growth,"S. cerevisiae deletion strains, locus YKL190W, strain CNB1, stronger effect = lower value",0.991
same,normalized growth,"S. cerevisiae deletion strains, locus YKR001C, strain vps1, stronger effect = lower value",0.836 (active)
same,normalized growth,"S. cerevisiae deletion strains, locus YLR039C, strain RIC1, stronger effect = lower value",0.578 (active)
same,normalized growth,"S. cerevisiae deletion strains, locus YLR058C, strain SHM2, stronger effect = lower value",0.985
same,normalized growth,"S. cerevisiae deletion strains, locus YLR102C, strain apc9, stronger effect = lower value",1.01
same,normalized growth,"S. cerevisiae deletion strains, locus YLR262C, strain YPT6, stronger effect = lower value",0.559 (active)
same,normalized growth,"S. cerevisiae deletion strains, locus YLR268W, strain sec22, stronger effect = lower value",0.976
same,normalized growth,"S. cerevisiae deletion strains, locus YLR330W, strain CHS5, stronger effect = lower value",0.986
same,normalized growth,"S. cerevisiae deletion strains, locus YLR342W, strain FKS1 (second series), stronger effect = lower value",0.81
same,normalized growth,"S. cerevisiae deletion strains, locus YLR371W, strain rom2, stronger effect = lower value",0.97
same,normalized growth,"S. cerevisiae deletion strains, locus YLR418C, strain cdc73, stronger effect = lower value",0.914
same,normalized growth,"S. cerevisiae deletion strains, locus YML016C, strain PPZ1, stronger effect = lower value",0.985
same,normalized growth,"S. cerevisiae deletion strains, locus YML032C, strain rad52, stronger effect = lower value",0.903 (active)
same,normalized growth,"S. cerevisiae deletion strains, locus YML124C, strain tub3, stronger effect = lower value",1
same,normalized growth,"S. cerevisiae deletion strains, locus YMR078C, strain ctf18, stronger effect = lower value",0.965
same,normalized growth,"S. cerevisiae deletion strains, locus YMR223W, strain ubp8, stronger effect = lower value",0.914
same,normalized growth,"S. cerevisiae deletion strains, locus YMR263W, strain SAP30, stronger effect = lower value",0.971
same,normalized growth,"S. cerevisiae deletion strains, locus YMR307W, strain GAS1, stronger effect = lower value",0.91
same,normalized growth,"S. cerevisiae deletion strains, locus YNL067W, strain RPL9B, stronger effect = lower value",0.944
same,normalized growth,"S. cerevisiae deletion strains, locus YNL128W, strain TEP1, stronger effect = lower value",0.995
same,normalized growth,"S. cerevisiae deletion strains, locus YNL153C, strain GIM3, stronger effect = lower value",1
same,normalized growth,"S. cerevisiae deletion strains, locus YNL233W, strain BNI4, stronger effect = lower value",0.989
same,normalized growth,"S. cerevisiae deletion strains, locus YNL250W, strain rad50, stronger effect = lower value",0.952
same,normalized growth,"S. cerevisiae deletion strains, locus YNL271C, strain bni1, stronger effect = lower value",0.964
same,normalized growth,"S. cerevisiae deletion strains, locus YNL298W, strain CLA4, stronger effect = lower value",0.886 (active)
same,normalized growth,"S. cerevisiae deletion strains, locus YNL307C, strain MCK1, stronger effect = lower value",0.765 (active)
same,normalized growth,"S. cerevisiae deletion strains, locus YNL322C, strain KRE1, stronger effect = lower value",0.992
same,normalized growth,"S. cerevisiae deletion strains, locus YNR052C, strain pop2, stronger effect = lower value",0.873 (active)
same,normalized growth,"S. cerevisiae deletion strains, locus YOL006C, strain TOP1, stronger effect = lower value",0.787
same,normalized growth,"S. cerevisiae deletion strains, locus YOL012C, strain htz1",1.6
same,normalized growth,"S. cerevisiae deletion strains, locus YOL147C, strain pex11, stronger effect = lower value",0.978
same,normalized growth,"S. cerevisiae deletion strains, locus YOR061W, strain CKA2, stronger effect = lower value",0.993
same,normalized growth,"S. cerevisiae deletion strains, locus YOR069W, strain VPS5, stronger effect = lower value",1
same,normalized growth,"S. cerevisiae deletion strains, locus YOR136W, strain idh2, stronger effect = lower value",0.995
same,normalized growth,"S. cerevisiae deletion strains, locus YOR144C, strain elg1, stronger effect = lower value",0.986
same,normalized growth,"S. cerevisiae deletion strains, locus YOR184W, strain ser1, stronger effect = lower value",0.675 (active)
same,normalized growth,"S. cerevisiae deletion strains, locus YOR316C, strain cot1, stronger effect = lower value",0.997
same,normalized growth,"S. cerevisiae deletion strains, locus YPL055C, strain LGE1, stronger effect = lower value",0.874
same,normalized growth,"S. cerevisiae deletion strains, locus YPL241C, strain CIN2, stronger effect = lower value",1
same,normalized growth,"S. cerevisiae deletion strains, locus YPR119W, strain clb2, stronger effect = lower value",1.01
same,normalized growth,"S. cerevisiae deletion strains, locus YPR141C, strain kar3, stronger effect = lower value",0.997
same,normalized growth,"S. cerevisiae deletion strains, locus YPR163C, strain tif3, stronger effect = lower value",0.961
same,normalized growth,"S. cerevisiae deletion strains, locus YPR167C, strain met16, stronger effect = lower value",0.998
same,normalized growth,"S. cerevisiae deletion strains, strain wtn01, stronger effect = lower value",0.929
same,normalized growth,"S. cerevisiae strains, strain wild type, stronger effect = lower value",0.95
